Measured values reported in PubChem BioAssay AID652054 (National Center for Advancing Translational Sciences (NCATS), 2013).
Screen size: about 360,000 compounds; about 9,100 (2.5%) were called active. Roughly 4% stayed inconclusive and do not appear here. Only a selection was taken, and actives are over-represented in it overall. A number with no mark means an inactive call. Rule as the data show it: active = max response below about -50%; inconclusive = no clear call, values can overlap the other calls; inactive = above that.

Each compound was assayed against D(3) dopamine receptor (Homo sapiens) (UniProt P35462) (assay: qHTS of D3 Dopamine Receptor Antagonist: qHTS). Settings: D3R cells, DiscoveRx beta-arrestin luminescence, antagonist mode; active compounds read low.
In short: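 Cells expressing the human receptor were seeded at 1500 cells/well, incubated overnight at 37 degrees C in 5% CO2, then exposed to library compounds with dopamine controls for 90 minutes at 37 degrees C before luminescent detection.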
% is scaled to controls: 0 for no effect and ±100 for the full control effect.

D(3) dopamine receptor (Homo sapiens), sequence (P35462 whole entry, looked up): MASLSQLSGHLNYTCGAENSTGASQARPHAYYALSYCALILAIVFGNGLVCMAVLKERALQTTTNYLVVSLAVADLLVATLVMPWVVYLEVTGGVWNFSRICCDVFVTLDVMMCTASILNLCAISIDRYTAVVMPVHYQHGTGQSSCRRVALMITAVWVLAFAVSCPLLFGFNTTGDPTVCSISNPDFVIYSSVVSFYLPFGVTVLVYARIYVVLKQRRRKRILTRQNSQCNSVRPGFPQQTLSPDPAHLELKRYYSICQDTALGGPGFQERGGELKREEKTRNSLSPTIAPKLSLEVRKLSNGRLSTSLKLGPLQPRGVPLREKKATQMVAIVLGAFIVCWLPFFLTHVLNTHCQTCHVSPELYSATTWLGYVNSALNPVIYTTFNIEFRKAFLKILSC

SMILES | max response, negative = inhibition
Cc1ccc(N2CCN(S(=O)(=O)c3ccc(F)cc3)CC2)c(C)c1 | -54.7% (active)
Cc1nonc1C(=O)N/N=C/c1ccc(O)cc1 | 20.2%
Cc1ccccc1NC(=O)Cc1nc(COC(=O)CNC(=O)c2ccc(Cl)cc2Cl)cs1 | -6.28%
CC1(C(=O)NS(=O)(=O)c2ccc(Cl)cc2)CCN1C(=O)CC1CCCC1 (centres undefined) | -16%
O=C1Nc2ccc([N+](=O)[O-])cc2C1=Nc1cccc(CO)c1 | -77.4% (active)
Cc1ccc(S(=O)(=O)n2nc(OC(=O)C(C)(C)C)cc2N)cc1 | -4.07%
COc1ccc(NC(=O)C2Cc3c(-c4ccc5c(c4)OCO5)ccnc3O2)cn1 (centres undefined) | -19.8%
NC(c1csc(NC(=O)Nc2ccccc2Oc2ccccc2)n1)c1ccccc1Cl (centres undefined) | 46.2%
COc1ccc2[nH]c3c(c2c1)CCN1C(=O)C(CC(=O)NCCCN(C)C)C[C@H](C(=O)N2CCOCC2)[C@@]31CCC1CCCC1 (some centres undefined) | 37%
CN(C)c1ccc(/C=N/Nc2cc(N3CCOCC3)nc(N3CCOCC3)n2)cc1 | -13.4%
CC(=O)Nc1ccc(CN2CCN(Cc3ccc(F)c(F)c3)C(CCO)C2)cc1 (centres undefined) | 7.18%
Cc1ccc(NC(=S)N(Cc2ccco2)C(C)c2cccs2)cc1 (centres undefined) | 10.5%
C[C@H]1COc2cc(N3CCSCC3)ccc2S(=O)(=O)N1 | -22.5%
O=C1c2cccc3cc(Br)cc(c23)C(=O)N1Nc1ccccc1 | -62.9% (active)
Cc1ccccc1N1CCN(S(=O)(=O)c2ccc3ccccc3c2)CC1 | -28.5%
CCCCN1C(=O)C(CC(=O)NCc2cccs2)CC(C(=O)N2CCCCCC2)=C1C (centres undefined) | 0%
Cc1cc(-n2nc(C)cc2C)n2ncc(-c3ccccc3)c2n1 | 17.7%
NC(=NC(=O)c1ccccc1)N1CCOCC1 | -52.7% (active)
CC(=O)c1cc(-c2ccccc2)[nH]c1N1CCCC1 | 0%
c1ccc(Cc2c(-c3ccco3)nc3c4ccccc4ccn23)cc1 | 21.1%
Cc1cccc(N(CC(O)CN(C)C)S(=O)(=O)c2ccccc2)c1 (centres undefined) | 0.407%
CC1=CC(=C(C#N)c2nc3ccccc3s2)C=C(C)N1c1ccc(F)cc1F | -51.3% (active)
CC(=O)c1cccc(-c2cnc3c(NC=O)cc(-c4ccc(N5CCN(C)CC5)cc4)cn23)c1 | 13.5%
COc1ccc(C(CNC(=O)COc2ccc([N+](=O)[O-])cc2)N2CCCCC2)cc1 (centres undefined) | -74.5% (active)
Cc1ccc(NC(=S)N(CCN(C)C)Cc2cccs2)cc1C | -25.3%
O=C(C=CC(=O)Nc1ccc(F)cc1F)Nc1ccc(F)cc1F | 4.55%
CCCCCn1nnnc1C1c2ccccc2C(=O)N1Cc1ccco1 (centres undefined) | -21.5%

SMILES | max response, negative = inhibition
O=C(CN1CCC(O)(c2ccccc2)CC1)Nc1ccc2c(c1)OCCO2 | -57.9% (active)
CC(=O)c1ccc(Nc2nc(C(N)c3ccccc3Cl)cs2)cc1 (centres undefined) | 0%
CC(C)(O)C#Cc1ccc(CNC[C@H]2O[C@@H](n3cnc4c(=O)[nH]c(N)nc43)[C@H](O)[C@@H]2O)s1 | 14.7%
CC(C)CC1C(=O)N(Cc2cn(CC3CCCCC3)nn2)CCS(=O)(=O)N1Cc1ccc(-c2ccc(Cl)cc2)cc1 (centres undefined) | -20.8%
CCc1ccccc1NC(=S)N(CCN1CCCCCC1)Cc1ccco1 | -28.8%
O=C(NN=Cc1ccccc1)c1ccccc1 | -25.4%
COc1cc2c(cc1OC)C(Nc1ccc(S(N)(=O)=O)cc1)=NC(C)(C)C2 | 3.38%
CN1CCN(CCCCOc2ccccc2-c2ccccc2)CC1 | -71% (active)
O=C(N/N=C/c1cc(Cl)cc([N+](=O)[O-])c1O)C(O)(c1ccccc1)c1ccccc1 | -89.3% (active)
CC(=O)Nc1cccc(-c2ccnc3c2CC(C)(C(=O)NCc2ccco2)O3)c1 (centres undefined) | -21.1%
CCCNC(=O)C1(C)CCCN(C(=O)c2oc3ccccc3c2C)C1 (centres undefined) | -13.3%
Cc1ccc(S(=O)(=O)N2CCCCC2)cc1NC(=O)CCNC(=O)c1ccccc1Cl | 25.5%
O=[N+]([O-])c1ccc(N2CCN(CC(O)COc3ccccc3)CC2)cc1 (centres undefined) | -27.1%
Cc1nc2ccccn2c(=O)c1NC(=O)c1ccc(Br)o1 | 0%
CC1(C(=O)NCC2CCOCC2)Cc2c(-c3cccc(C(N)=O)c3)ccnc2O1 (centres undefined) | -8.42%
C[C@@H]1CN([C@H](C)CO)C(=O)CCCn2cc(nn2)CO[C@H]1CN(C)S(C)(=O)=O | 12.7%
CCN(CC)CCCSc1nc2ccccc2s1 | -73.9% (active)
O=C1OCCOC2CCCc3oc(-c4ccccc4)c1c32 (centres undefined) | -1.49%
CNC(=S)Nc1ccc([N+](=O)[O-])cc1 | -17.8%
CC(C)Nc1ncnc2c1ncn2[C@H]1CN(Cc2ccncc2)C[C@@H](CO)O1 | 4.5%
CC(C)CN1C(=O)CN(S(C)(=O)=O)CC1(C)C(=O)NCc1ccccc1 (centres undefined) | 18.8%
CCOC(=O)c1c(S(=O)(=O)Nc2ccc(CN3CCC(C)CC3)cc2)c(C)n(C)c1C | -51% (active)
CN(Cc1nc2ccccc2s1)C(=O)c1ccc(F)cc1 | -18.6%
CC1CCN(c2ccc([N+](=O)[O-])cc2C(N)=O)CC1 | 10.9%
CCOc1ccc(S(=O)(=O)NCCC(=O)NCC2CCCO2)cc1 (centres undefined) | 20.2%
Cc1c(C(=O)NC(C)C2CC3CCC2C3)cccc1[N+](=O)[O-] (centres undefined) | 10.2%
CC[C@@H]1CC2=C(C(=O)OC(C)(C)O2)[C@@H](CC)O1 | 16.4%
